From PubChem BioAssay (NCATS)
Results filed as inconclusive are left out. Where a call stands in place of a potency, no number is given. Active and inactive are the calls of the source. Calls come from the whole dose curve; as a rule, active = well fitted inhibition curve with a large enough effect; inconclusive = small, poorly fitted or top-dose-only effect; inactive = flat fitted curve, though single readings scatter.

Molecular target: Calcium and integrin-binding protein 1 (Homo sapiens) (UniProt Q99828)
Assay: Primary qHTS for Identification of Calcium Integrin Binding Protein 1 (CIB1) Competitor (AID 1508620)
Conditions: CIB1-GST / FITC-alphaIIb peptide fluorescence polarization; series mostly up to 114 µM
Procedure, shortened: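 Fluorescence polarization competition: CIB1-GST (1 uM final) preincubated with compound 15 min at room temperature, then FITC-labeled alphaIIb peptide (100 nM final) added for another 15 min. Polarization read at Ex 480/Em 540.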
Potency is the fitted concentration of half-maximal effect.

Chain of Calcium and integrin-binding protein 1 (Homo sapiens) (Q99828 whole entry, looked up): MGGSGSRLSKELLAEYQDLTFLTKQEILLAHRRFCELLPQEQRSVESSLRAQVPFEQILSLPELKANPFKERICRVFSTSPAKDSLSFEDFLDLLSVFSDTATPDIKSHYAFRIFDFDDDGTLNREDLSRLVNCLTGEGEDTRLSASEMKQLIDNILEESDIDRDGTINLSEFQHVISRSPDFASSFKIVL

SMILES | Potency
O=C1Nc2ccccc2/C1=C/c1cccc(C(=O)O)c1 | inactive
Cc1ccc(CNc2ncnc3ccc(-c4oc(-c5ccccc5)nc4C)cc23)o1 | inactive
CCOc1ccc(C(=O)Nc2ccc(-c3nc4ccccc4o3)cc2)cc1[N+](=O)[O-] | inactive
Cc1ccc(C2N=C(Nc3nc4ccccc4o3)NC3=C2C(=O)CCC3)cc1 (stereo not given) | inactive
CC(C)Cc1ccc(-c2ccc(=O)n(CC(=O)NCCc3ccccc3)n2)cc1 | inactive
Cc1cc(NC(=O)Nc2nnc(-c3ccncc3)s2)ccc1F | inactive
O=C1Cc2cc(S(=O)(=O)N3CCN(c4ccc([N+](=O)[O-])cc4)CC3)ccc2N1 | inactive
Cc1cc(-c2ccccc2)n2ncc(C(=O)Nc3ccccc3Sc3ccccc3)c2n1 | inactive
CC(=O)Nc1sc2c(c1-c1nc3ccccc3s1)CCN(C(C)=O)C2 | inactive
Cc1ccccc1N(C)C1=N[S+](=O)([O-])c2ccccc21 | inactive
CN(Cc1ccc(-c2ccc(C#N)cc2)o1)c1ccc(N2CCN(C(=O)OC(C)(C)C)CC2)cc1 | inactive
O=C(Nc1ncc(Cc2ccc(C(F)(F)F)cc2)s1)c1ccc(-c2ccc([N+](=O)[O-])cc2)o1 | inactive
c1c[nH]c(C2CCN(c3ncc(-c4ccc5c(c4)OCCCO5)s3)CC2)n1 | inactive
O=S(=O)(Nc1ccc(-c2ccccc2)cc1)c1ccc(NCc2ccc(Br)cc2O)cc1 | inactive
CCC(C)N(C)C(=O)Cn1nc(-c2ccc(C)cc2)ccc1=O (stereo not given) | inactive
O=C1CCc2cc(Cl)c(S(=O)(=O)Nc3ccc(Cl)c(Cl)c3)cc2N1 | inactive
O=C(Nc1cncc(-c2cccc3ccccc23)c1)c1cccs1 | inactive
COc1cccc(-c2ccc3ncnc(NCc4cccc(C)c4)c3c2)c1 | inactive
NC(=O)c1c(-c2ccccc2)no[n+]1[O-] | inactive
COc1cc(O)c(C(CC(=O)N2CCCCCC2)c2ccc3c(c2)OCO3)c(OC)c1 (stereo not given) | inactive

SMILES | Potency
O=C1C2=C(CN1c1ccccc1)NC(Nc1nc3ccccc3o1)=NC2c1ccccc1Cl (stereo not given) | inactive
CSc1ccc(CNc2ncnc3ccc(-c4c(C)noc4C)cc23)cc1 | inactive
Cc1c(P(=S)(c2ccccc2)c2ccccc2)c2ccccc2n1CCCc1ccccc1 | inactive
O=C(OCC#CCSc1nnc(-c2cccc(F)c2)o1)c1ccc(F)cc1 | inactive
N#Cc1c(-c2cccc([N+](=O)[O-])c2)no[n+]1[O-] | inactive
CC(C)(C)OC(=O)Cc1nnc(CNC(=O)c2ccccc2)s1 | inactive
Oc1cccc2cc(-c3ccncc3)cnc12 | inactive
O=C(Nc1ncc(Cc2ccc(C(F)(F)F)cc2)s1)c1cnc(-c2ccccc2)[nH]1 | inactive
Cc1cc(C)nc(NC(=S)N2CCN(c3ccc4nsnc4c3)CC2)c1 | 50.1 µM (active)
O=C(Nc1ccc(Cl)c(C(F)(F)F)c1)Nc1cccc(-c2ccncc2)n1 | inactive
O=C1CCCC2=C1C(c1[nH]ncc1Cl)N=C(Nc1ccccn1)N2 (stereo not given) | inactive
Cc1ccc(OCCn2c(CCNC(=O)c3cccc(C#N)c3)nc3ccccc32)cc1 | inactive
O=C(O)c1ccc(CSc2nnc(-c3cccc(S(=O)(=O)NC4CCCC4)c3)n2-c2ccc(F)cc2)cc1 | inactive
Cc1ccnc(NC(=S)N2CCN(c3cc(C(F)(F)F)cc(C(F)(F)F)c3)CC2)c1 | inactive
O=C1CCCC2=C1C(c1cnccc1C(F)(F)F)N=C(Nc1nc3ccccc3o1)N2 (stereo not given) | inactive
COc1cc(-c2ccc3ncnc(NCc4nc(C)cs4)c3c2)cc(OC)c1OC | inactive
CC(=O)Nc1ccc(-c2c(NC(C)=O)sc3c2CCNC3)cn1 | inactive
Cc1ccc(OCCn2c(CCNC(=O)c3ccc[nH]3)nc3ccccc32)cc1 | inactive
NC(=O)C1CCN(c2nc(-c3ccc(Br)cc3)cs2)CC1 | inactive
O=[N+]([O-])c1ccc(-c2nc(Nc3ccc(F)c(F)c3)c3ccccc3n2)cc1 | inactive
